Out of some 300,000 compounds screened, about 5,400 (1.8%) were called active. Entries that show only a call come without a potency. Another 28% or so got no clear call; they are omitted. The sample holds actives, similar compounds and a random draw of the others, so the mix is not that of the screen. Calls come from the whole dose curve; tested in HEK293 cells.
Experiment: qHTS for inhibitors of binding or entry into cells for Marburg Virus
Settings: Marburg virus pseudotyped entry inhibition, cell reporter; series mostly up to 37.8 µM
In the case of `Cc1c(NC(=O)CN(C)CC(=O)Nc2ccc(F)c(F)c2F)c(=O)n(-c2ccccc2)n1C`, the Potency is reported as “inactive”.
In the case of `O=C(c1ccccc1F)N1CCC(c2nc3c(nnn3Cc3cccc(F)c3)c(=O)[nH]2)CC1`, the Potency is reported as “inactive”.
In the case of `Cc1cccc(N(Cc2ccccc2)C(=O)c2cc(S(=O)(=O)N3CCOCC3)ccc2F)c1`, the Potency is reported as “inactive”.
For `CCN(CC)c1ccc(NC(=O)c2ccc(Cl)nc2)cc1`, the Potency was 7.08 µM (active).
In the case of `COc1ccc(-n2cc(CNC3CCOCC3)c(-c3cccc(F)c3)n2)cc1`, the Potency is reported as 11.2 µM (active).
For `CCCn1c(NCc2ccccc2F)nc2ccccc21`, the Potency was “inactive”.
For `COc1ccc(CC(=O)Nc2nc(-c3ccc(F)c(F)c3)cs2)cc1OC`, the Potency was 10 µM (active).
For `COc1ccc(CCNC(=O)c2c(C)nn(-c3ccccc3)c2Cl)cc1`, the Potency was “inactive”.
With `COc1ccccc1C(=O)Nc1ccc(C)c(S(=O)(=O)N2CCCCC2)c1` the Potency was 8.91 µM (active).
In the case of `Cc1nnc(SCC(=O)N2CCc3ccccc3C2)s1`, the Potency is reported as “inactive”.
In the case of `COCCN(CCOC)C(=S)Nc1ccccc1Cl`, the Potency is reported as “inactive”.
With `CCOC(=O)c1cn(Cc2cccc(C)c2)nn1` the Potency was 3.98 µM (active).
With `CCC(=O)Nc1ccccc1N1CCN(S(C)(=O)=O)CC1` the Potency was “inactive”.
With `O=[N+]([O-])c1ccccc1/C=C/CN1CCCC(CO)C1` (centres undefined) the Potency was “inactive”.
With `CCOC(=O)C1=C(C)NC(=O)NC1c1ccccc1` (centres undefined) the Potency was “inactive”.
In the case of `O=C1CCCCC1Sc1ccc(Cl)cc1[N+](=O)[O-]` (centres undefined), the Potency is reported as “inactive”.
With `CC/C(=C\c1ccc(Cl)cc1)c1ccncc1` the Potency was “inactive”.
With `CCNC(=O)CCc1nc(-c2ccc(C)cc2)no1` the Potency was “inactive”.
For `CC1CCN(C(=O)C2CCN(S(=O)(=O)N3CCC4(CC3)OCCO4)CC2)CC1`, the Potency was “inactive”.
In the case of `Cc1ccccc1CCNC(=O)C1CCC(=O)N(Cc2ccc(Cl)cc2)C1` (centres undefined), the Potency is reported as “inactive”.
For `CCOC(=O)c1ccc(NC(=O)CS(=O)(=O)c2cn(CC)c3ccccc23)cc1`, the Potency was 8.2 µM (active).
For `O=C(C1CC(=O)N(c2ccc(Br)cc2)C1)N1CCCC1` (centres undefined), the Potency was “inactive”.
With `CCOc1cccc(NC(=O)Cn2nc(-c3ccc4c(c3)OCCO4)ccc2=O)c1` the Potency was “inactive”.
In the case of `CCC(C)C(=O)Nc1ccccc1N1CCN(c2ccc(F)cc2)CC1` (centres undefined), the Potency is reported as 12.6 µM (active).
With `Cc1cc(O)ccc1-c1cnc2ccccc2n1` the Potency was “inactive”.
With `O=C(Nc1ccccc1Cl)/C(Cl)=C(\Cl)S(=O)c1ccccc1` (centres undefined) the Potency was 3.16 µM (active).
For `CC(C)(C)c1ccc(C(=O)N2CCN(CCNC(=O)C(=O)Nc3ccc(F)cc3)CC2)cc1`, the Potency was “inactive”.
In the case of `Cc1ccc(CN(C(=O)c2sc3ccccc3c2Cl)C2CCS(=O)(=O)C2)cc1` (centres undefined), the Potency is reported as “inactive”.
For `Oc1ccc(-n2nnnc2SCc2c(F)cccc2Cl)cc1`, the Potency was “inactive”.
With `O=C(COc1ccc(S(=O)(=O)N2CCOCC2)cc1Cl)N1CCOCC1` the Potency was “inactive”.
With `COc1cc(/C=C2\C(=N)N3N=C(CC(=O)N4CCOCC4)SC3=NC2=O)cc(OC)c1OC` the Potency was “inactive”.
For `CC1=NN(C(=O)CCc2ccccc2O)C(O)(C(F)(F)F)C1` (centres undefined), the Potency was “inactive”.
In the case of `c1ccc(CCc2ccccn2)cc1`, the Potency is reported as “inactive”.
With `NCCCCCC(=O)N/N=C/c1ccc2nccnc2c1` the Potency was 2.82 µM (active).
With `CCc1noc(C)c1C(=O)N1CCCC(N2CCN(c3ccc(F)cc3)CC2)C1` (centres undefined) the Potency was “inactive”.
With `O=C1CCCN1C(=O)COc1ccc([N+](=O)[O-])cc1` the Potency was “inactive”.
For `O=C(Nc1cccc(S(=O)(=O)N2CCOCC2)c1)C12CC3CC(CC(C3)C1)C2`, the Potency was “inactive”.
With `CCC(=C/c1sc2ccc3ccccc3c2[n+]1C)/C=C1\Sc2ccc3ccccc3c2N1C` the Potency was 3.55 µM (active).
In the case of `Cc1ccccc1N1CCN(C(=O)c2cccnc2)CC1`, the Potency is reported as “inactive”.
For `COc1ccc(NS(=O)(=O)c2ccc(N3CCOCC3)c(NC(=O)c3ccccc3Br)c2)cc1`, the Potency was 2.51 µM (active).
For `O=C(CSc1ncnc2c1nnn2Cc1ccc(F)cc1)NC1CCCC1`, the Potency was “inactive”.
With `O=C(/C=C/c1cn(-c2ccccc2)nc1-c1ccc2c(c1)OCCO2)NCCCN1CCOCC1` the Potency was 3.55 µM (active).
For `C(=N/Nc1cc(N2CCOCC2)nc(N2CCOCC2)n1)/c1ccccc1`, the Potency was 2.51 µM (active).
For `Cc1nnc(NC(=O)C(c2ccccc2)c2ccccc2)s1`, the Potency was “inactive”.
With `Cc1ccc(NC(=O)CCN2CCc3ccccc3C2)cc1` the Potency was “inactive”.
In the case of `COc1ccc(CN2CCN(C(=O)CCC(=O)Nc3nnc(C(C)C)s3)CC2)cc1F`, the Potency is reported as “inactive”.
With `O=C(NCC(=O)N1CCN(c2ncc(C(F)(F)F)cc2Cl)CC1)c1ccc(Br)o1` the Potency was “inactive”.
With `COc1ccc(NC(=O)c2nc(-n3nc(C)cc3C)ccc2Cl)cc1Cl` the Potency was “inactive”.
For `CC(=O)CSc1nc(CCc2ccccc2)c(C#N)c(=O)[nH]1`, the Potency was “inactive”.
In the case of `Cc1cc(Oc2ccccc2)nc(N2CCOCC2)n1`, the Potency is reported as “inactive”.
With `O=C(Nc1ccc(S(=O)(=O)NCC2CCCO2)cc1)c1ccc(F)cc1` (centres undefined) the Potency was “inactive”.
With `Cc1ncc(CC(=O)n2cc(C(=O)c3cc(Cl)ccc3O)cn2)s1` the Potency was “inactive”.
In the case of `C=CCn1c(C)cc(C2=NNC(=NCC)SC2)c1C`, the Potency is reported as 1.16 µM (active).
In the case of `O=C(NCc1ccc2c(c1)OCO2)c1ccc2c(c1)C(=O)N(CC1CCCO1)C2=O` (centres undefined), the Potency is reported as “inactive”.
For `COc1ccc(Cc2nnc(N/N=C/c3ccccc3O)[nH]c2=O)cc1OC`, the Potency was 3.66 µM (active).
In the case of `COc1ccc(/C=N/Nc2nc(-c3ccc(C)cc3)c(C#N)c(=O)[nH]2)cc1`, the Potency is reported as “inactive”.
In the case of `COc1ccc(-c2ccc(Nc3ccc(S(=O)(=O)N4CCCC4)cc3)nn2)cc1OC`, the Potency is reported as 14.6 µM (active).
In the case of `c1ccc(-c2cn3cccnc3n2)cc1`, the Potency is reported as “inactive”.
In the case of `COc1cccc(CNC(=O)c2ccc3c(Cl)c4c(nc3c2)CCCC4)c1`, the Potency is reported as “inactive”.
For `Cc1cccc(-n2c(N)cc(=O)nc2SC(C)C(=O)NC2CCCCC2)c1` (centres undefined), the Potency was “inactive”.
With `O=C1NCC(Nc2ccccc2)C(=O)N1` (centres undefined) the Potency was “inactive”.
In the case of `CC1CN(C(=O)c2cc(COc3c(F)cccc3F)on2)CCN1C` (centres undefined), the Potency is reported as “inactive”.
In the case of `Cc1ccc(C)c(SCc2nc3sc(C(=O)O)c(C)c3c(=O)[nH]2)c1`, the Potency is reported as “inactive”.
In the case of `CN1CCN(C(=O)C(=O)c2cn(CC(=O)N3CCCC3)c3ccccc23)CC1`, the Potency is reported as “inactive”.
In the case of `O=c1c2cc3c(=O)n(CC4CCCO4)c(=O)c3cc2c(=O)n1CC1CCCO1` (centres undefined), the Potency is reported as “inactive”.
In the case of `O=C(CN1CCCCCC1)N1c2ccccc2Sc2ccc(C(F)(F)F)cc21`, the Potency is reported as 18.3 µM (active).
In the case of `COc1ccc(C(=O)COC(=O)c2c(C)noc2C)cc1Cl`, the Potency is reported as “inactive”.
With `Cc1ccc(OCC(=O)N/N=C/c2ccncc2)cc1` the Potency was “inactive”.
For `Cc1ccc(-n2c(-c3ccc([N+](=O)[O-])cc3)nc3ccccc3c2=O)cc1`, the Potency was “inactive”.
For `Cc1cc(C(=O)Nc2ccccc2N2CCOCC2)c2ccccc2n1`, the Potency was “inactive”.
For `Cc1nc(-c2ccc([N+](=O)[O-])cc2)c(-c2ccccc2)o1`, the Potency was “inactive”.
With `Cc1cc(O)c(Sc2ccccc2)c(=O)o1` the Potency was “inactive”.
With `COc1ccc(/C=C/C(=O)Nc2cccnc2)cc1OC` the Potency was “inactive”.
In the case of `CCCCC(=O)NC(c1ccc(OC)c(OC)c1)c1ccc2cccnc2c1O` (centres undefined), the Potency is reported as 3.16 µM (active).
In the case of `CCOc1ccccc1Nc1nnc(SCC(=O)NCC2CCCO2)s1` (centres undefined), the Potency is reported as “inactive”.
For `CCOC(=O)c1sc2nc(CSCC(=O)OCc3ccc(C(=O)OC)o3)[nH]c(=O)c2c1C`, the Potency was “inactive”.
With `CC(=O)c1cccc(NC(=O)Nc2ccc(C)cc2)c1` the Potency was “inactive”.
With `O=C(Nc1ccc(S(=O)(=O)N2CCOCC2)cc1)C1CCN(S(=O)(=O)c2ccc(Cl)cc2)CC1` the Potency was “inactive”.
In the case of `CN(C)c1ccc(NC(=S)N(CCc2ccccc2)C2CC(=O)N(c3c(Cl)cccc3Cl)C2=O)cc1` (centres undefined), the Potency is reported as 4.47 µM (active).
For `Cc1cnc(NC(=O)CSc2nnc(-c3ccc(Cl)cc3Cl)n2N)s1`, the Potency was “inactive”.
For `O=C(CSc1nc2[nH]ncc2c(=O)n1-c1ccccc1)N1CCCc2ccccc21`, the Potency was “inactive”.
With `Cc1nnc(SCC(=O)NCc2ccccc2)s1` the Potency was “inactive”.
In the case of `C/C(=N\NC(=O)Cc1ccc(Cl)cc1)c1ccccn1`, the Potency is reported as 3.26 µM (active).
For `Cc1cc(C)nc(Nc2cc([N+](=O)[O-])ccc2C)n1`, the Potency was “inactive”.
In the case of `COc1cccc(/C=N/Nc2ncc(C(F)(F)F)cc2Cl)c1O`, the Potency is reported as 0.794 µM (active).
For `Cc1cccc(CN2CCC(n3nccc3NC(=O)c3ccccc3C)CC2)n1`, the Potency was “inactive”.
For `COc1ccccc1NC(=O)N(O)C1(C#N)CCCCC1`, the Potency was “inactive”.
With `COC(=O)C1(O)CC(C(C)C)=NN1C(=O)c1ccc(Cl)cc1` (centres undefined) the Potency was “inactive”.
In the case of `CCc1ccc(N(C(=O)c2csnn2)C(C(=O)NC2CCCCC2)c2ccncc2)cc1` (centres undefined), the Potency is reported as “inactive”.
With `CC(C)(C)c1ccc(Cn2nnc3c(=O)[nH]c(C4CCCN(C(=O)c5ccco5)C4)nc32)cc1` (centres undefined) the Potency was 10 µM (active).
For `O=C(Cc1ccc(Br)cc1)N1CCN(c2ccccn2)CC1`, the Potency was “inactive”.
In the case of `CC1CC(C)CN(CCC(=O)Nc2ccc3c(c2)CCC3)C1` (centres undefined), the Potency is reported as 7.3 µM (active).
For `COc1cc(C(=O)NCC(=O)NCCSc2ccc(Br)cc2)cc(OC)c1OC`, the Potency was “inactive”.
For `CC(C)Cn1c(SCC(=O)Nc2ccc(Cl)cc2F)nc(O)cc1=O`, the Potency was “inactive”.
In the case of `Cc1cc(C(=O)N/N=C/c2ccccn2)c2ccccc2n1`, the Potency is reported as “inactive”.
In the case of `Cc1cc(N2CCN(Cc3ccc4c(c3)OCO4)CC2)n2ncnc2n1`, the Potency is reported as “inactive”.
For `Cc1cccc(-c2nnc(SCC(=O)O)n2Cc2ccccc2)c1`, the Potency was “inactive”.
With `CN(C)c1ccc(CNC23CN4CN(CN(C4)C2)C3)cc1` the Potency was “inactive”.
With `O=C(O)C[C@H](C(=O)OC[C@H]1CCCO1)N1CCOCC1` the Potency was “inactive”.
For `CC(=O)c1ccc(S(=O)(=O)N(C)CCCC(=O)N(C)Cc2ccccc2F)cc1`, the Potency was “inactive”.
For `O=C(Nc1c[nH]c(=O)[nH]c1=O)OCc1ccccc1`, the Potency was “inactive”.
In the case of `COc1ccc(/C=C/c2noc(-c3ccccc3O)n2)cc1OC`, the Potency is reported as “inactive”.
For `Cc1cccc(-n2nc3c(c2NC(=O)c2cc4ccccc4o2)CS(=O)(=O)C3)c1`, the Potency was “inactive”.
With `O=C(N/N=C/C=C/c1ccco1)c1cccs1` the Potency was “inactive”.
Potency is the fitted concentration of half-maximal effect.
